Data as given in PubChem BioAssay (NCI).
This is part of a sample that, as a whole, favours compounds with a hit. Of some 83,000 tested, about 20% had one in any assay.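 Single-concentration screen, 48 h exposure, 96-well plates. Endpoint: percent growth. Below 10 = active.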 A number with no mark means an inactive call. Activity calls are given as the source filed them.

Columns and labels:
Assay in all cases: NCI-60 one-dose screen, 48 h (100 = growth as untreated, 0 = no growth, -100 = all killed)
Conditions in all cases: 10 µM unless noted
NCI-H23 lung = system: NCI-H23 lung
NCI-H226 lung = system: NCI-H226 lung
NCI-H322M lung = system: NCI-H322M lung
HOP-62 NSCLC = system: HOP-62 NSCLC
NCI-H460 lung = system: NCI-H460 lung
HOP-92 NSCLC = system: HOP-92 NSCLC
NCI-H522 lung = system: NCI-H522 lung
A549/ATCC NSCLC = system: A549/ATCC NSCLC
786-0 renal = system: 786-0 renal
COLO 205 colon = system: COLO 205 colon
DU-145 prostate = system: DU-145 prostate
K-562 leukemia = system: K-562 leukemia
MALME-3M melanoma = system: MALME-3M melanoma
MDA-MB-231 breast = system: MDA-MB-231 breast
SF-268 CNS = system: SF-268 CNS
SF-295 CNS = system: SF-295 CNS
SF-539 CNS = system: SF-539 CNS
UACC-257 melanoma = system: UACC-257 melanoma
RXF 393 renal = system: RXF 393 renal

| Compound | growth (NCI-H23 lung) | growth (NCI-H226 lung) | growth (NCI-H322M lung) | growth (HOP-62 NSCLC) | growth (NCI-H460 lung) | growth (HOP-92 NSCLC) | growth (NCI-H522 lung) | growth (A549/ATCC NSCLC) | growth (786-0 renal) | growth (COLO 205 colon) | growth (DU-145 prostate) | growth (K-562 leukemia) | growth (MALME-3M melanoma) | growth (MDA-MB-231 breast) | growth (SF-268 CNS) | growth (SF-295 CNS) | growth (SF-539 CNS) | growth (UACC-257 melanoma) | growth (RXF 393 renal) |
| --- | --- | --- | --- | --- | --- | --- | --- | --- | --- | --- | --- | --- | --- | --- | --- | --- | --- | --- | --- |
| COc1ccc(-c2c(N)n[nH]c2-c2ccccc2O)cc1OC | 93.1% | 99.6% | 102% | 88.9% | 107% | 74% | 85% | 95.2% | 97.2% | 98.1% | 116% | 87.2% | 62.8% | 78.7% | 100% | 101% | 86.5% | 100% |  |
| Cc1nc(Nc2ccc(NC(=S)Nc3ccccc3)cc2)nc2nc(Nc3cccc(Cl)c3)[nH]c(=O)c12 | 92.4% | 99.2% | 183% | 91.7% | 114% | 60.4% | 34.4% | 86.1% | 98.7% | 122% | 123% | 71.8% | 120% | 84.7% | 104% | 116% | 67.5% | 98.9% | -12.9% (active) |
| Cc1ccc(S(=O)(=O)NN/C(N)=N\S(=O)(=O)c2cc(C)c(Cl)cc2SCc2ccccc2)cc1 | 90.6% | 90.4% | 168% | 82.4% | 110% | 71% | 29.9% | 56.7% | 93.4% | 115% | 115% | 57.8% | 76.1% | 92.5% | 102% | 95% | 73.9% | 97.3% | 8.06% (active) |
| CC[C@]1(O)C[C@H]2CN(CCc3c([nH]c4ccccc34)[C@@](C(=O)OC)(c3cc4c(cc3OC)N(C=O)[C@H]3[C@@](O)(C(=O)OC)[C@H](OC(C)=O)[C@]5(CC)C=CCN6CC[C@]43[C@@H]65)C2)C1 | 290% | 28.2% | 43.7% | 11.7% | -2.68% (active) | 72.3% | -13.1% (active) | 16.6% | 12.4% | -57.2% (active) | -42.5% (active) | -0.624% (active) | 45.4% | -27.1% (active) | 23.9% | 13.6% | -28.7% (active) | 5.68% (active) | -36% (active) |
| NS(=O)(=O)c1cnccc1-n1ccc(=O)c(S(N)(=O)=O)c1 | 91.4% | 84.1% | 94.2% | 85.6% | 109% | 80.9% | 9.19% (active) | 33.9% | 97.5% | 94.4% | 106% | 84.1% | 50.1% | 94% | 101% | 59.1% | 97.8% | 115% | 139% |
| O=[N+]([O-])c1cccc(/C=C/c2ccccn2)c1 | 76.1% | 74.9% | 134% | 73.2% | 91% | 34.7% | 72.1% | 73.5% | 53.3% | 105% | 78.3% | 67.4% | 114% | 87.3% | 76.9% | 71.1% | 68.6% | 102% | 69.3% |
| CCN(CC)CCOc1ccc(/C(=C(\C)c2ccc(OC)c(F)c2)c2ccc(Cl)cc2)cc1 | 80.8% | 102% | 85.1% | 78.5% | 61.1% | 82% | 86.1% | 59.7% | 68.2% | 42.2% | 84% | 19% | 55.9% | 87.6% | 87.4% | 61.6% | 24.5% | 68.4% |  |
| Cn1ccnc1C(=O)/C=C/c1ccc(C(=O)Nc2ccc(S(F)(F)(F)(F)F)cc2)cc1 | 17.8% | 43.9% | 15.4% | 24.4% | -4.08% (active) | 95.8% | 42.9% | 31.5% | 15.9% | 9.14% (active) | 15.6% | 2.18% (active) | 59.6% | 22.4% | 15.3% | 32.7% | -37.1% (active) | 42.4% |  |
| CN(C)CCN1C(=O)c2cccc3c(-c4ccc(-c5nc6c7ccccc7c7ccccc7c6[nH]5)cc4)ccc(c23)C1=O | 109% | 101% | 114% | 106% | 111% | 71.3% | 94.2% | 90.4% | 18.2% | 105% | 102% | 28.5% | 110% | 89.1% | 105% | 105% | 92.7% | 110% |  |
| O=C1C=CC(=Nc2cc(Br)c(O)c(Br)c2)C=C1 | 78.1% | 93.9% | 105% | 82.1% | 109% | 29.5% | -14.6% (active) | 118% | 70.2% | 113% | 102% | 12.6% | 70.2% | 72.6% | 82.7% | 101% | 86.4% | 90.9% |  |
| Cc1nc(Nc2ccc(NC(=S)Nc3ccccc3)cc2)nc2nc(SCc3ccccc3)[nH]c(=O)c12 | 101% | 82.6% | 173% | 95.2% | 107% | 82.4% | 40.5% | 57.9% | 99.1% | 126% | 104% | 72.1% |  | 76.9% | 98.4% | 169% | 63.3% | 74.8% | -24% (active) |
| C/C(Cc1ccc(Cl)cc1)=C(/c1ccc(Cl)cc1)c1ccc(OCCN(C)C)cc1 | 73.2% | 104% | 91.2% | 99.2% | -46.9% (active) | 72% | 80.6% | 57.8% | 61.7% | -59.2% (active) | 62.3% | -4.72% (active) | 37.1% | 74.1% | 85.6% | 97.2% | 66.7% | 71.3% |  |
| COc1ccc(Cn2cnc3cc(C(=O)Nc4cccc5ccccc45)ccc32)c(OC)c1 | 32.9% [30 µM] | 14.5% [30 µM] | 45% [30 µM] | 41.6% [30 µM] | 1.11% [30 µM] (active) | 21.1% [30 µM] | 3.89% [30 µM] (active) | 16% [30 µM] | 20.3% [30 µM] | -21.6% [30 µM] (active) | -7.09% [30 µM] (active) | 1.36% [30 µM] (active) | 38.2% [30 µM] | 4.77% [30 µM] (active) | 13.8% [30 µM] | 7.91% [30 µM] (active) | -36.7% [30 µM] (active) | 69.4% [30 µM] |  |
| COc1ccc(NC(=O)c2cccc(-c3cc(=O)c4c(O)c(OC)c(OC)cc4o3)c2)cc1 | 91.3% | 91.9% | 99.5% | 72.2% | 92.7% | 23.6% | 79.4% | 81.3% | 43% | 97.6% | 96.9% | 91.8% | 80.6% |  | 54.6% | 104% | 56.1% | 79.2% | 92% |
| COc1ccc(/C(C)=C(\c2ccc(Cl)cc2)c2ccc(OCCN(C)C)cc2)cc1F | 86.7% | 95.5% | 77.4% | 64.8% | 22.2% | 65.6% | 87.5% | 59% | 62.9% | 26% | 79.5% | 3.97% (active) | 19.2% | 71.3% | 74.5% | 42.5% | 55.2% | 5.92% (active) |  |
| CCOC(=O)c1sc(-c2ccc(OS(=O)(=O)c3ccc(C(C)(C)C)cc3)c(C=O)c2)nc1C | 33.3% | 48.5% | 93.7% | 52% | 41.7% | 21.1% | 22.1% | 84.9% | 47.2% | 72.7% | 43.8% | 16.1% | 45.1% | 53.7% | 32.9% | 28.6% | 45.6% | 52% |  |
